# Test results as given in the supplement of paper PMC6555819.
# Legend:
# Assay in all cases: PBM binding z-score (relative to random genomic background probes); higher = stronger binding; sequences stand for … in GC…GCGATTGACAGCGTAGAATGAAGG
# [1] = test system: FXR:RXRa (NR concentration 270 nM, RXRa partner concentration 90 nM)
# Summary of the method: (§1)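 Regression normalization was applied to scanned fluorescence from custom Agilent 4×180K protein-binding microarrays. Before scanning, arrays were incubated 1 h with ligand-free nuclear receptor dimers, and binding was detected with antibodies against each partner (one per run). Binding z-scores use the random background probes as reference.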
# [2] = test system: LXRa:RXRa (NR concentration 270 nM, RXRa partner concentration 90 nM)
# Summary of the method: as §1
# [3] = test system: LXRa homodimer (NR concentration 270 nM)
# Summary of the method: as §1
# [4] = test system: LXRb:RXRa (NR concentration 270 nM, RXRa partner concentration 90 nM)
# Summary of the method: as §1
# [5] = test system: LXRb homodimer (NR concentration 270 nM)
# Summary of the method: as §1
# [6] = test system: PPARa:RXRa (NR concentration 270 nM, RXRa partner concentration 90 nM)
# Summary of the method: as §1
# [7] = test system: PPARg:RXRa (NR concentration 180 nM, RXRa partner concentration 90 nM)
# Summary of the method: as §1
# [8] = test system: PPARg:RXRa 270nM:90nM, anti-RXR (NR concentration 270 nM, RXRa partner concentration 90 nM)
# Summary of the method: as §1
# [9] = test system: PPARg:RXRa 30nM:10nM, anti-RXR (NR concentration 30 nM, RXRa partner concentration 10 nM)
# Summary of the method: as §1
# [10] = test system: PPARg:RXRa 90nM:30nM, anti-RXR (NR concentration 90 nM, RXRa partner concentration 30 nM)
# Summary of the method: as §1
# [11] = test system: PPARg:RXRa DBDmut IVT, anti-RXR (DBD mutation: RXRa K156A/R161A, NR concentration 270 nM, RXRa partner concentration 90 nM)
# Summary of the method: as §1
# [12] = test system: PPARg:RXRa IVT, anti-PPARg (NR concentration 270 nM, RXRa partner concentration 90 nM)
# Summary of the method: as §1
# [13] = test system: PPARg DBDmut:RXRa IVT, anti-PPARg (DBD mutation: PPARg1 K132A/R137A, NR concentration 270 nM, RXRa partner concentration 90 nM)
# Summary of the method: as §1
# [14] = test system: PPARg DBDmut IVT, anti-PPARg (DBD mutation: PPARg1 K132A/R137A, NR concentration 270 nM)
# Summary of the method: as §1
# [15] = test system: PPARg homodimer (NR concentration 180 nM)
# Summary of the method: as §1
# [16] = test system: PXR:RXRa (NR concentration 270 nM, RXRa partner concentration 90 nM)
# Summary of the method: as §1
# [17] = test system: PXR homodimer (NR concentration 270 nM)
# Summary of the method: as §1
# [18] = test system: RARa:RXR (NR concentration 270 nM, RXRa partner concentration 90 nM)
# Summary of the method: as §1
# [19] = test system: RARa homodimer (NR concentration 270 nM)
# Summary of the method: as §1
# [20] = test system: RARb:RXRa (NR concentration 270 nM, RXRa partner concentration 90 nM)
# Summary of the method: as §1
Sequence,PBM binding z-score [1],PBM binding z-score [2],PBM binding z-score [3],PBM binding z-score [4],PBM binding z-score [5],PBM binding z-score [6],PBM binding z-score [7],PBM binding z-score [8],PBM binding z-score [9],PBM binding z-score [10],PBM binding z-score [11],PBM binding z-score [12],PBM binding z-score [13],PBM binding z-score [14],PBM binding z-score [15],PBM binding z-score [16],PBM binding z-score [17],PBM binding z-score [18],PBM binding z-score [19],PBM binding z-score [20]
TCTCGTTGGTCACGGAGGTCACACACGACGGGTA,3.3,3.62,1.88,3.75,1.11,3.85,2.5,3.71,2.93,3.47,1.58,3.31,0.735,1.33,2.82,4.37,0.995,4.41,1.01,4.02
TAGCCTAGGTCATTCAAGGGCCAGTATAGAAAGC,4.72,3.99,0.681,2.5,0.527,3.79,1.97,2.25,0.523,1.88,1.4,2.93,0.0741,0.0632,1.31,2.5,0.325,2.93,0.561,3.9
TCTTGTAGATCAGCAGGTTACGAAAGCTGGCCAA,0.0711,-0.119,-0.159,0.185,-0.369,0.613,-0.304,1.48,2.34,1.87,1.6,0.645,-0.743,-0.301,-0.303,-0.0656,-0.456,0.298,-0.436,0.143
TCTGCTAGGTCAGTTAGTCAGCTAACGAGCTGCC,0.761,0.452,-0.662,0.131,-0.11,0.983,-0.0973,1.33,1.2,1.46,2.31,2.39,0.967,0.0395,-0.199,0.00438,-0.871,0.377,-0.653,2.89
TCACATAGGTAATACAGGTGAAAGTCGGCATCTA,0.672,0.976,0.424,0.83,0.142,1.66,1.04,2.47,3.63,3.03,2.54,1.8,1.44,0.888,0.824,0.746,0.212,1.26,0.821,0.68
CCTACAGGGCCATTCAGAGGTCATTGATCATATG,3.14,4.65,6.45,3.82,0.447,3.5,0.853,1.79,0.168,0.721,0.235,0.996,-0.322,-0.38,1.96,5.17,2.91,5.04,0.639,3.47
CGTCAAAGTTCAAATAAGGTAACGTAAAGCACGC,7.39,6.55,4.89,4.17,3.25,4.95,4.86,5.6,2.25,4.67,0.597,2.21,0.83,1.03,4.04,5.39,5.14,4.21,2.53,5.08
CCTTACGCGTCACTCCAGGTTATAGCATCGGAGT,1.11,4.05,1.55,1.36,0.803,0.54,0.559,-0.0823,-0.223,-0.192,0.0955,0.368,0.286,1,1.16,0.484,0.825,0.345,0.837,0.333
CCTACTGGGCCAGAGGTCATTGATTCCAATGCTC,3.89,4.31,4.08,4.28,0.315,5.3,9.61,8.53,9.24,9.4,3.69,4.99,0.0395,-0.7,2.97,4.8,1.58,4.62,0.505,3.63
CATACTGGGCCATCAGGTCATTGATATCAACGTT,1.86,1.46,1.4,1.75,0.36,2.86,2.91,3.57,1.42,2.43,4.24,4.71,0.816,1.18,1.3,1.99,0.876,2.16,0.345,2.25
TCCAGTTGGTCACGGAGGTCACACACGACGGGTA,3.34,3.57,2.25,3.33,0.101,3.95,3.15,3.83,2.94,3.43,2.14,3.9,0.387,0.563,2.63,4.5,1.2,4.33,0.942,4
CGAACTAGGTCAGAACAGGACAGTGACGGATGAT,1.23,0.594,-0.065,0.276,-0.492,2.87,5.01,4.26,1.69,3.39,7.03,7.13,1.03,0.514,0.929,0.794,0.206,0.633,0.383,2.99
GCATACAGGTAATACAAGGTGAAAGTCCGATTGT,0.599,2.17,0.595,0.711,-0.363,1.3,0.859,0.843,0.676,0.712,0.771,1.43,0.568,-0.128,0.379,0.708,0.62,1.48,0.481,0.594
GCTACTTGGTCAGTAAAAGGTCACACACCGGTCG,3.65,4.51,4.98,4.37,1.61,4.59,3.39,4.65,2.3,4.1,1.59,3.24,0.501,1.24,5.33,5.09,1.32,6.09,2.99,4.23
